Test [1] can be described thus: Nuclear factor erythroid 2-related factor 2/antioxidant responsive element (Nrf2/ARE) small molecule agonists: qHTS cell viability counter screen in human keratinocytes (AID 1919968; active = well fitted curve in the direction sought with a large enough effect in the repeat runs; an effect the other way counts as inactive or inconclusive; also: nearly all actives have a fitted effect of over 55% in size; also: potency is read from the fitted curve at half-maximal effect). Put shortly:
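Cells of the KeratinoSens line were plated at 1,500 per well and left for 5 h before compound transfer from DMSO stocks. After a 23 h incubation (37 C, 5% CO2), CellTiter-Fluor was added. Signal was taken as fluorescence intensity 1 h later.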

A short description of test [2]: Nuclear factor erythroid 2-related factor 2/antioxidant responsive element (Nrf2/ARE) small molecule agonists: luciferase reporter gene qHTS assay in human keratinocytes (AID 1919969). Also: nearly all actives have a fitted effect of over 35% in size. Also: potency is read from the fitted curve at half-maximal effect.
Test [3] deals with Gonadotropin-releasing hormone receptor (Homo sapiens) (UniProt P30968). Description: Human gonadotropin-releasing hormone receptor (GnRHR) small molecule agonists, calcium flux assay in GnRHR-HEK293 cells (AID 1920063). Also: nearly all actives have a fitted effect of over 35% in size. Also: potency is read from the fitted curve at half-maximal effect. Put shortly:
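Compounds dissolved in DMSO are pin-transferred onto dye-loaded GnRHR-HEK293 cells, which were seeded 18 h before at 37 C/5% CO2. Calcium signal is read as fluorescence intensity at 1 s intervals for 3 min.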
(Calcium assays in cells follow changes in intracellular calcium, usually with a dye or a luminescent sensor.)

For test [4], the target named is KiSS-1 receptor (Homo sapiens) (UniProt Q969F8). Description: Human kisspeptin (KISS1R) small molecule agonists, calcium flux assay in KISS1R-HEK293 cells (AID 1920064; active = well fitted curve in the direction sought with a large enough effect in the repeat runs; an effect the other way counts as inactive or inconclusive). The procedure, abridged:
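Cell line: HEK293, stable human KISS1R. Dye loading 1 h at 37 C after 18 h culture. Read: kinetic fluorescence, 480/540 nm, 3 min at 1 s intervals.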

A short description of test [5]: G protein-coupled receptor (GPCR) small molecule agonists, calcium flux assay: HEK293 wild type cell line counter screen (AID 1920065). Put shortly: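 Tox21 10K compounds, 15 concentrations each in triplicate, pin-transferred in DMSO onto dye-loaded cells; kinetic read at 480/540 nm for 3 min, 1 s intervals.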
Test [6] in a line: p53 small molecule agonists, cell-based qHTS assay with rat liver microsomes (AID 1963578). The procedure, abridged: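 p53RE-bla cells, 4,000/well, pre-incubated 5 h, then given compounds plus rat liver microsomes (0.5 mg/mL final) and NADPH (0.5 mg/mL final). Incubation 16 h at 37 C; beta-lactamase reporter read by LiveBLAzer fluorescence after 2 h at room temperature.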
A short description of test [7]: p53 small molecule agonists, cell-based qHTS assay with rat liver microsomes: qHTS cell viability counter screen (AID 1963580). Also: nearly all actives have a fitted effect of over 45% in size. Also: potency is read from the fitted curve at half-maximal effect. The procedure, abridged: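 After the beta-lactamase ratio was read, CellTiter-Glo was added to the same wells and luminescence measured at 30 min; cells had been treated 16 h at 37 C with compounds, rat liver microsomes and NADPH (0.5 mg/mL final each).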
For orientation: Quantitative high-throughput screening tests each substance at several concentrations.

Test [8] in a line: p53 small molecule agonists, cell-based qHTS assay: qHTS cell viability counter screen (AID 1963581). Also: nearly all actives have a fitted effect of over 45% in size. Also: potency is read from the fitted curve at half-maximal effect. The procedure, abridged:
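ATP content measured by luminescence in HCT-116 p53RE-bla cells treated 16 h at 37 C, same wells as the reporter screen.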

In test [9] the target is 5-hydroxytryptamine receptor 2A (Homo sapiens) (UniProt P28223). The test is described as follows: 5-hydroxytryptamine receptor 2A (HTR2A) small molecule antagonists, cell-based qHTS assay (AID 1963586). Also: nearly all actives have a fitted effect of over 45% in size. The procedure, abridged:
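CHO cells stably expressing human HTR2A were plated for 18 h at 37 C, then loaded with calcium dye for 1 h. Compounds were preincubated 5 min at room temperature before DOI (4 nM solution) was added. Kinetic fluorescence was read for 3 min.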

For test [10] the target is unchanged. The test is described as follows: 5-hydroxytryptamine receptor 2A (HTR2A) small molecule agonists, cell-based qHTS assay (AID 1963587). Also: nearly all actives have a fitted effect of over 30% in size. Also: potency is read from the fitted curve at half-maximal effect. Put shortly: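 CHO cells stably expressing human HTR2A, plated 18 h, loaded with calcium dye 1 h at 37 C. Agonist mode: compounds added and intracellular calcium fluorescence recorded kinetically for 2 min at 1 sec intervals.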

Test [11] concerns the target Muscarinic acetylcholine receptor M1 (Homo sapiens) (UniProt P11229). Description: Cholinergic receptor muscarinic 1 (CHRM1) small molecule agonists, cell-based qHTS assay (AID 1963589). Also: nearly all actives have a fitted effect of over 35% in size. Put shortly: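 Homogeneous fluorescence calcium flux, agonist mode. Human M1-expressing CHO cells; compound dosed at 15 concentrations, three independent runs; signal sampled every 1 sec.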

A short description of test [12]: cAMP Responsive Elements (CRE) small molecule agonists, cell-based qHTS assay (AID 1963590). The procedure, abridged: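 HEK 293T cells stably bearing CRE-bla were plated at 2,000 cells per well and rested 18 h. Compounds, positive controls or DMSO were added for 3 h at 37 C. LiveBLAzer B/G substrate was then loaded for 2 h at room temperature.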
A short description of test [13]: cAMP Responsive Elements (CRE) small molecule antagonists, cell-based qHTS assay (AID 1963591; active = well fitted inhibition curve with a large enough effect in the signal ratio in the repeat runs, not every such curve was filed as active; the % refers to the signal ratio). Put shortly:
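First, CRE-bla HEK293T cells settled 18 h at 37 C. Next, compound and 0.25 uM final NKH477 were applied for 3 h. Last, LiveBLAzer B/G substrate was loaded for 2 h at room temperature.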

Test [14] has as its target Beta-2 adrenergic receptor (Homo sapiens) (UniProt P07550). The test is described as follows: Adrenergic beta2 receptor (ADRB2) small molecule antagonists, cell-based qHTS assay (AID 1963592). Also: series mostly up to about 92 µM; nearly all actives have a fitted effect of over 50% in size. The procedure, abridged:
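Assay format: CHO-ADRB2 cells, 18-20hr seeding at 37C/5% CO2, then compound plus 1nM isoproterenol agonist mix for 0.5hr RT. Homogeneous time-resolved fluorescence cAMP detection after 1hr, expressed as 665/615 nm ratio.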

For test [15] the target is unchanged. Description: Adrenergic beta2 receptor (ADRB2) small molecule agonists, cell-based qHTS assay (AID 1963593).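 Also: CHO cells stably overexpressing human ADRB2.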 The procedure, abridged:
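CHO cells stably over-expressing ADRB2 were plated overnight at 37C, then dosed with compounds plus a stimulation mix containing 100uM IBMX and 25uM Ro-20-1724 for 0.5hr at room temperature. cAMP was measured by HTRF competition, 1hr.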

Test [16] addresses D(2) dopamine receptor (Homo sapiens) (UniProt P14416). Description: Dopamine D2 receptor (DRD2) small molecule agonists, cell-based qHTS assay (AID 1963594). Also: nearly all actives have a fitted effect of over 35% in size. The procedure, abridged:
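HEK293 cells stably expressing human DRD2, pre-treated with PDE inhibitor Ro20-1724 (0.1 mM final) and compound 10 min at room temperature, then stimulated with NKH477 (200nM […]) for 30 min. cAMP read by HTRF (665/620 nm).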

The target is the same in test [17]. Description: Dopamine D2 receptor (DRD2) small molecule antagonists, cell-based qHTS assay (AID 1963595; active = well fitted inhibition curve with a large enough effect in the signal ratio in the repeat runs, with a control signal flat; the % refers to the signal ratio; also: potency is read from the fitted curve at half-maximal effect). The procedure, abridged: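 Stable D2 receptor HEK293 line, 24 h after seeding. Compound preincubated 10 min, then quinpirole (12 nM) with forskolin analogue NKH477 (200 nM), 30 min, room temperature. Detection by time-resolved FRET of cAMP.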
Test [18] in a line: p53 small molecule agonists, cell-based qHTS assay (AID 1963582; active = well fitted activation curve with a large enough effect in the signal ratio in the repeat runs, not every such curve was filed as active; the % refers to the signal ratio; also: potency is read from the fitted curve at half-maximal effect). Put shortly:
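16 h compound exposure (37 C) of p53 response element–bla cells, preceded by 5 h recovery at 37 C/5% CO2; read-out via LiveBLAzer B/G FRET substrate, 2 h RT, fluorescence intensity.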

Test [19] deals with Muscarinic acetylcholine receptor M1 (Homo sapiens) (UniProt P11229). Description: Cholinergic receptor muscarinic 1 (CHRM1) small molecule antagonists, cell-based qHTS assay (AID 1963588). Also: nearly all actives have a fitted effect of over 40% in size. Put shortly: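 Compounds were tested at 15 concentrations in three independent runs. Dye-loaded CHRM1-CHO cells were exposed 5 min at room temperature before stimulation by acetylcholine added at 50nM. Intracellular calcium was read kinetically on FDSS for 3 min.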

Test [20] is described as follows: p53 small molecule agonists, cell-based qHTS assay with human liver microsomes: qHTS cell viability counter screen (AID 1963579). Also: nearly all actives have a fitted effect of over 45% in size. Also: potency is read from the fitted curve at half-maximal effect. The procedure, abridged: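 p53RE-bla cells, 4,000/well, dosed 5 hours after plating, with human liver microsomes (0.5 mg/mL final) plus NADPH (0.5 mg/mL final), 16 hours at 37 C. Viability read as CellTiter-Glo luminescence after 30 min at room temperature.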

Our source for the Potency values is PubChem BioAssay (Tox21).

Inconclusive results are not listed. Calls of active or inactive are those of the source. Unless noted, calls follow the shape of the full dose curve.

Chain of Beta-2 adrenergic receptor (Homo sapiens) (P07550 whole entry, looked up): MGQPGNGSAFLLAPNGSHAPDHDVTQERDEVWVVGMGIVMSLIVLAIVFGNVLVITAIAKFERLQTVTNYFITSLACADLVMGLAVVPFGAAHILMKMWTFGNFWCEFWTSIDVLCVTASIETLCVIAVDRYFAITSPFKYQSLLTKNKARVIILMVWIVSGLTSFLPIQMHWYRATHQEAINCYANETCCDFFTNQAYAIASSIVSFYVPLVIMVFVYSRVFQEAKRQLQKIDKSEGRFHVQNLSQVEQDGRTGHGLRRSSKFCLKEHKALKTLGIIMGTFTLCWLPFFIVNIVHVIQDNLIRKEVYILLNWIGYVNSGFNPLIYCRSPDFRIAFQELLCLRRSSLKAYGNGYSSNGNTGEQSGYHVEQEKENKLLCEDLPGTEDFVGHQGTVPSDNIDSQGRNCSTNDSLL
Chain of KiSS-1 receptor (Homo sapiens) (Q969F8 whole entry, looked up): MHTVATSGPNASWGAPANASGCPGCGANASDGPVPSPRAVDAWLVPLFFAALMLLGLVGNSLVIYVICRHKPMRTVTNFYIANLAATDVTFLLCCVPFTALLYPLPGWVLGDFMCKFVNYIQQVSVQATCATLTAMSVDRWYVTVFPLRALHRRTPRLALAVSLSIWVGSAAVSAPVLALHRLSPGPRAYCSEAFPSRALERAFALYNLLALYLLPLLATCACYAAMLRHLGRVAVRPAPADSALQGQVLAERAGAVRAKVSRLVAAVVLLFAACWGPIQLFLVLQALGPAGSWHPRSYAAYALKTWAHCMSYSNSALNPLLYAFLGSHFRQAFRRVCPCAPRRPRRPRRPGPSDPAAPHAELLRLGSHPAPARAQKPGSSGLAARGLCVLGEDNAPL
Chain of Muscarinic acetylcholine receptor M1 (Homo sapiens) (P11229 whole entry, looked up): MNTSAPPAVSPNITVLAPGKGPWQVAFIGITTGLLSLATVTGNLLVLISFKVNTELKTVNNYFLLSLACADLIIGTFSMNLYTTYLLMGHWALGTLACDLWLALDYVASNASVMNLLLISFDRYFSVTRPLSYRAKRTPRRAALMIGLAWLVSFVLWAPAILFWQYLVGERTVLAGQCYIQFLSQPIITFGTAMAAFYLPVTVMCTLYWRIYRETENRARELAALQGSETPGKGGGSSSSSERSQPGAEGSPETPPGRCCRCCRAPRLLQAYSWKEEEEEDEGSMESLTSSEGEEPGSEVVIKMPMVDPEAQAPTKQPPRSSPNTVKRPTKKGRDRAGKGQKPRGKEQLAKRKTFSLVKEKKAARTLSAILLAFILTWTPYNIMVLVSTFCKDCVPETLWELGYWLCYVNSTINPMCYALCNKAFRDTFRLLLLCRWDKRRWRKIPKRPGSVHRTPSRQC
Chain of D(2) dopamine receptor (Homo sapiens) (P14416 whole entry, looked up): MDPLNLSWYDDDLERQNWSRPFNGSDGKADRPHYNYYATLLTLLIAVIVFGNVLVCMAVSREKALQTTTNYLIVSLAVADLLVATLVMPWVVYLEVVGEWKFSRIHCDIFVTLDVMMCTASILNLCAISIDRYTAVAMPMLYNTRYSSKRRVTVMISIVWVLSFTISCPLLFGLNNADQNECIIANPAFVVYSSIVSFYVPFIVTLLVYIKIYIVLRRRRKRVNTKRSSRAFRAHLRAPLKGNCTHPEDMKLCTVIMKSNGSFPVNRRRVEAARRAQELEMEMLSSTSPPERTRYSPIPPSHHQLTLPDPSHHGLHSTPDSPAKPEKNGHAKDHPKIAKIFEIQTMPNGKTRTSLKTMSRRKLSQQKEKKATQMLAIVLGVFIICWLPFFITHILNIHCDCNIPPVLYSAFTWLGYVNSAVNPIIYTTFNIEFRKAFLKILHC
Chain of 5-hydroxytryptamine receptor 2A (Homo sapiens) (P28223 whole entry, looked up): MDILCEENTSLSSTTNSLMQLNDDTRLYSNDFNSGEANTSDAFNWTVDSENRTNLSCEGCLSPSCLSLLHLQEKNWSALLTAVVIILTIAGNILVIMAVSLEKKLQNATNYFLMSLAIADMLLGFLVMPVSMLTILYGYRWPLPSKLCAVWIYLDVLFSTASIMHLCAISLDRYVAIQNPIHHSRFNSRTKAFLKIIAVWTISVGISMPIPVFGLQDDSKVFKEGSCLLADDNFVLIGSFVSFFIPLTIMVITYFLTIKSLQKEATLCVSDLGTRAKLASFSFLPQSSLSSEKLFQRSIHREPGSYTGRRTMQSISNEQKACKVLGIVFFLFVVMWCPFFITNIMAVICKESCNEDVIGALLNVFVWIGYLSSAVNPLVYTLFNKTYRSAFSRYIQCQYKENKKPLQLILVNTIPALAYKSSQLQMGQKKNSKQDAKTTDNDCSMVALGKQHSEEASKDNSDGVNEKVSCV
Chain of Gonadotropin-releasing hormone receptor (Homo sapiens) (P30968 whole entry, looked up): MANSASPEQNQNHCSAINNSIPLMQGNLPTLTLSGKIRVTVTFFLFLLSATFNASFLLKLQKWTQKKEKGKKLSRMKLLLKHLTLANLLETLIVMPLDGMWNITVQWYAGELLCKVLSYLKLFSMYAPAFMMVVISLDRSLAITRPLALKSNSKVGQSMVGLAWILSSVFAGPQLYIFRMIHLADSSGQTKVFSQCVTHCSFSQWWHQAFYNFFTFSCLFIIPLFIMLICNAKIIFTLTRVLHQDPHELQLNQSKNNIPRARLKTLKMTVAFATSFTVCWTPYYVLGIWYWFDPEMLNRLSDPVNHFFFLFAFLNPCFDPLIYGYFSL

For `CSC1=N[C@@](C)(c2ccccc2)C(=O)N1Nc1ccccc1`, the Potency result in test [1], in [2], in test [3], in test [4], in [5] and in test [6] was “inactive” each time. Besides, the Potency entry in test [7], in test [8], in test [9], in test [10], in test [11] and in test [12] was “inactive” in each case. For the same molecule, the Potency entry in test [13], in test [14], in test [15], in test [16] and in [17] was “inactive” each time.

For the molecule `NCC1(CC(=O)O)CCCCC1`, the Potency entry in test [1], in test [2], in [3], in test [4], in test [5] and in [6] was “inactive” each time. For the same molecule, the Potency result in [7], in test [8], in test [18], in test [12], in [13] and in [14] was “inactive” in each case. Besides, the Potency entry in [15], in test [16] and in [17] was “inactive” throughout.

Consider `CC(O)C#N` (stereo not given), for which the Potency entry in test [1], in [3], in test [4], in test [5], in test [6] and in test [7] was “inactive” each time. In addition, the Potency result in test [8], in test [9], in test [10], in test [19], in [11] and in test [12] was “inactive” in each case. The Potency entry in test [13], in test [14], in test [15], in [16] and in [17] was “inactive” in each case. The Potency in test [2] was 61.1 µM (active).

`Clc1ccc(CCC(Cn2ccnc2)Sc2c(Cl)cccc2Cl)cc1` (stereo not given): the results for the Potency in test [1] and in [2] were 29.8 µM (active) and 13.3 µM (active), respectively. Further, the Potency entry in test [3], in [4], in [5], in test [6], in test [20] and in test [10] was “inactive” in each case. Besides, the Potency entry in test [11], in test [14] and in test [16] was “inactive” throughout.

With `C#C[C@]1(O)C=C[C@H]2[C@@H]3CCC4=CC(=O)CC[C@@H]4[C@H]3CC[C@@]21CC`, the Potency entry in test [1], in test [2], in test [3], in [4], in test [5] and in test [6] was “inactive” each time. In addition, the Potency entry in test [20], in test [7], in [8], in test [9], in test [10] and in test [14] was “inactive” each time. In addition, the Potency entry in [16] and in test [17] was “inactive” throughout.

As to `N#Cc1c[nH]cc1-c1cccc2c1OC(F)(F)O2`, the Potency entry in [1], in test [2], in test [3], in test [4], in test [5] and in test [6] was “inactive” each time. Besides, the Potency result in test [20], in [7], in test [9], in [10], in test [19] and in test [11] was “inactive” throughout. In addition, the Potency entry in test [14], in test [16] and in test [17] was “inactive” each time. For the same molecule, the Potency in test [18] is 14.5 µM (active).

Turning to `[F][Sn]([c]1ccccc1)([c]1ccccc1)[c]1ccccc1`, the Potency in test [1] is 0.864 µM (active); in test [2] it was 0.545 µM (active); in [3], 34.7 µM (active); in test [20] it was 2.29 µM (active); in [7] it was 11.5 µM (active); in [8], 2.89 µM (active). Also, the Potency in [10] was 30.9 µM (active); in test [17] it was 2.73 µM (active). For the same molecule, the Potency entry in test [4], in [5], in test [6], in [9], in [14] and in [16] was “inactive” each time.

In the case of `CC(C)(C)C(=O)C(Oc1ccc(Cl)cc1)n1cncn1` (stereo not given), the Potency result in test [1], in [2], in test [3], in [4], in test [5] and in [6] was “inactive” in each case. Moreover, the Potency entry in test [20], in [7], in test [8], in test [18], in test [9] and in test [10] was “inactive” each time. The Potency result in [11], in test [13], in [14], in test [16] and in test [17] was “inactive” in each case.

For the molecule `CC1=NNC(=O)N(/N=C/c2cccnc2)C1`, the Potency result in test [1], in [2], in [3], in test [4], in [5] and in test [6] was “inactive” each time. The Potency result in test [20], in test [7], in test [8], in [18], in test [9] and in test [10] was “inactive” in each case. Also, the Potency result in test [19], in [11], in test [12], in [13], in test [14] and in test [16] was “inactive” each time.
